The target of the first experiment is RILPL1. Briefly: pooled miR-30 sensor sort-seq; sequence = guide strand. The settings on record: shRNA.
Consider TCATCTATTAGAAACAGTGATA, for which the sensor-assay potency score (higher = more potent) is -1.01. Still for that read-out and setting: as for TGAGAAGTTGACATCCTTGTGG, the figure is 0.201; as for TTCAGGGTGCATCTGCACCGAG, -0.831. On the same count and under the same terms, as for TTAGAAACAGTGATAGCCCTGG, the figure is 0.299; as for TTGGCGCGGATCTCGTCGCGTT, -1.09. TAAATAAACATTTCTTTAGAGT came in with a sensor-assay potency score (higher = more potent) of -1.18. TTGCGCTCCTTCTCGATGCGGT came in with a sensor-assay potency score (higher = more potent) of -0.346. Same read-out and setting: as for TTGGACTTGAGCTCGTTCCTCT, the figure is -0.104; as for TTGTTTGTCCACCACCTCCTTC, -0.987.

As to TTTGGCTTAAAGAAGCTTGTGT, the sensor-assay potency score (higher = more potent) turned out to be 0.806. The same measure, in the same setting: as for TCCTGCAGCAAGAACACCTTGG, the figure is -0.555; as for TATTCGGTTTTCCTCTTCCATT, -1.63.

The next experiment addresses RIMKLA. The experiment is described as above. The settings on record: shRNA.
In the case of TAGTCCTCGCGGATGCGCCGGT, the sensor-assay potency score (higher = more potent) was -0.762. TAGGAAGCCAACATTAGCATTT registered a sensor-assay potency score (higher = more potent) of -1.24. TTGATGGTATAGACGCTCTCTG gave a sensor-assay potency score (higher = more potent) of -0.814. Still for that read-out and setting: as for TAATGTTGTAGCCAGGTTCGGG, the figure is -0.494; as for TGTCTGACTGCACTGAGGGTGT, -0.858; as for TTTCACTAGAGGTAGACCCACT, -0.539. Still for that read-out and setting: then ATCAATGCCACAGAAGTCCATG, with -1.18; and TCACACACCACAAAGGAGCCAT, with 0.0799. On the same count and under the same terms, as for AAGCATAGAGCCTATGACCTGG, the figure is 0.485; as for TCACTGTCTGACTGCACTGAGG, -1.83; as for TTGGACTCGACAGTCCTGGGAG, 0.0465.

The sequence TAGCATTTGCCTCACACACCAC came in with a sensor-assay potency score (higher = more potent) of -0.761.
Further: reference of the scale not given here.
